Results from PubChem BioAssay (Tox21).
Unmarked numbers belong to inactive results. The source made the active and inactive calls. Calls come from the whole dose curve; as a rule, active = well fitted curve in the direction sought with a large enough effect in the signal ratio in the repeat runs (not every such curve was filed as active); inconclusive = weak or mixed curves, or effect the other way; inactive = no such curve, though single readings can be large or run the other way; the % refers to the signal ratio.
% is set by controls: 0 for no effect and ±100 for the full control effect; potency is the fitted concentration of half-maximal effect.

These compounds were tested against Estrogen receptor (Homo sapiens) (UniProt P03372) (assay: qHTS assay to identify small molecule antagonists of the estrogen receptor alpha (ER-alpha) signaling pathway (AID 743069)). Details: HEK293 ER-alpha-UAS-bla, beta-lactamase ratio, antagonist mode; series mostly up to 69.4 µM; activity, negative = inhibition: at the top concentration.
Sequence of Estrogen receptor (Homo sapiens) (P03372 whole entry, looked up): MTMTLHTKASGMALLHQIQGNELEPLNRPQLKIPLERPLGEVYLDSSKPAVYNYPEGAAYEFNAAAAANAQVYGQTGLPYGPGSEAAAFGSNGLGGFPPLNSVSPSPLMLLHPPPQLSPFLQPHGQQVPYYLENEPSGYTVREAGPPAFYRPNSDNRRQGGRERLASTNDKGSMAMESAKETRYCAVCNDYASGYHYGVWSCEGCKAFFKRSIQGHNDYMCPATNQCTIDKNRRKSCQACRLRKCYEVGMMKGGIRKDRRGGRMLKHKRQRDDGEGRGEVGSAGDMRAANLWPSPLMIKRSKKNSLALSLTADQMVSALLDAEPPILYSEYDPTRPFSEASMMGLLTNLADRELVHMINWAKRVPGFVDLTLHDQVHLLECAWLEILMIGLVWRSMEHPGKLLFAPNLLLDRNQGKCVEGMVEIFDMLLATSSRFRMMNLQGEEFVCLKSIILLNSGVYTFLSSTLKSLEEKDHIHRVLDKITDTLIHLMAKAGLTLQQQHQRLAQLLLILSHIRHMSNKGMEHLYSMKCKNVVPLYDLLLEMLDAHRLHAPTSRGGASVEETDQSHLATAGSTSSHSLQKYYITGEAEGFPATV
Description: National Center for Advancing Translational Sciences [NCATS]
NIH Chemical Genomics Center [NCGC]
U.S. Environmental Protection Agency [EPA]
National Institutes of Environmental Health Sciences [NIEHS]
National Toxicology Program [NTP]
U.S. Food and Drug Administration [FDA]
Estrogen receptor (ER), a nuclear hormone receptor, plays an important role in development, metabolic homeostasis and reproduction. Two subtypes of ER, ER-alpha and ER-beta have similar expression patterns with some uniqueness in both types. Endocrine disrupting chemicals (EDCs) and their interactions with steroid hormone receptors like ER causes disruption of normal endocrine function. To identify the compounds that inhibit ER signaling, an ER-alpha-UAS-bla GripTiteTM cell line (Invitrogen, Carlsbad, CA, USA) containing a beta-lactamase reporter gene under the control of an Upstream Activator Sequence (UAS) stably integrated into HEK293 cells was used to screen the Tox21 10K compound library.
Tox21 Assay Protocol Summary:
ER-alpha-bla cells were cultured in assay medium containing 2% charcoal stripped FBS overnight in the culture flasks before the assay was performed. The cells were dispensed at 5,000 cells/5 uL of assay medium per well into black wall/clear-bottom 1536-well plates using a Multidrop Combi (ThermoFisher Scientific, Waltham, MA) dispenser. After the assay plates were incubated at a 37C and 5% CO2 for 4 hr, 23 nL of compounds dissolved in DMSO, positive controls or DMSO only was transferred to the assay plate by a Pintool station (Kalypsys, San Diego, CA), followed by addition of 1 uL of 17beta-estradiol in assay medium using a Flying Reagent Dispenser (Aurora Discovery, San Diego, CA). The plates were incubated at 37C and 5% CO2 for 18 hr. Then 1 uL of LiveBLAzerTM B/G FRET substrate was added using a Flying Reagent Dispenser, the plates were incubated at room temperature for 2 hours, and fluorescence intensity was measured by an Envision plate reader (PerkinElmer, Shelton, CT).
With `C=C1C(=C/C=C2\CCC[C@]3(C)[C@@H]([C@H](C)/C=C/[C@@H](O)C4CC4)CC[C@@H]23)C[C@@H](O)C[C@@H]1O` the Potency was 21.3 µM [inconclusive] (active).
With `Nc1cccc(S(=O)(=O)c2cccc(N)c2)c1` the “activity, negative = inhibition” value was -70.6%.
For `C[Si](C)(CCCN)O[Si](C)(C)CCCN`, the “activity, negative = inhibition” value was 15.1%.
In the case of `COc1ccc(C(=O)N2CCN(CC(=O)N3CCOCC3)CC2)cc1`, the “activity, negative = inhibition” value is reported as -9.75%.
`O=[N+]([O-])c1ccc2[nH]ncc2c1` was tested, and the “activity, negative = inhibition” value was -5.81%.
With `C[N+]1(CC2COC(c3ccccc3)(C3CCCCC3)O2)CCCCC1` (stereo not given) the “activity, negative = inhibition” value was -1.51%.
For `CC1OC(=O)C(C)OC1=O` (stereo not given), the “activity, negative = inhibition” value was 16.6%.
`CCO[C@H](Cc1ccc(OCCc2ccc(OS(C)(=O)=O)cc2)cc1)C(=O)O` was tested, and the “activity, negative = inhibition” value was -11.3%.
`C=C(C)C(=O)OCC` was tested, and the “activity, negative = inhibition” value was 4.15% [at 79.1 µM].
With `CC(C)Nc1ccc(NC(C)C)c2c1C(=O)c1ccccc1C2=O` the “activity, negative = inhibition” value was 19.1%.
In the case of `CN(C)c1ccc(CCO)cc1`, the “activity, negative = inhibition” value is reported as -8.53%.
For `COc1cc(C(=O)OCCCN2CCCN(CCCOC(=O)c3cc(OC)c(OC)c(OC)c3)CC2)cc(OC)c1OC`, the “activity, negative = inhibition” value was -20.8%.
For `CCN(CC)CCNC(=O)c1cc(Br)c(N)cc1OC`, the “activity, negative = inhibition” value was -1.69%.
For `CN1CCC(N(Cc2cccs2)c2ccccc2)CC1`, the “activity, negative = inhibition” value was -31%.
For `C[N+]1(C)CCC(OC(=O)C(O)(c2ccccc2)C2CCCC2)C1` (stereo not given), the “activity, negative = inhibition” value was -23.1%.
With `c1ccc(-c2ccccn2)nc1` the “activity, negative = inhibition” value was 56.9%.
In the case of `CCOc1ccc(N)c([N+](=O)[O-])c1`, the “activity, negative = inhibition” value is reported as -12.2%.
`CCCCCCCCCOS(=O)(=O)O` was tested, and the “activity, negative = inhibition” value was 5.71%.
`NCC(=O)CCC(=O)O` was tested, and the “activity, negative = inhibition” value was 5.54%.
`Clc1ccc2c(c1)CCc1cccnc1C2=C1CCNCC1` was tested, and the “activity, negative = inhibition” value was -26.1%.
In the case of `CCOC(=O)c1cccnc1`, the “activity, negative = inhibition” value is reported as -1.19%.
`O=C1CCCCCCCCCCCC(=O)OCCO1` was tested, and the “activity, negative = inhibition” value was 7.73%.
With `CCCCCCCCCCO[C@@H]1O[C@H](CO)[C@@H](O)[C@H](O)[C@H]1O` the “activity, negative = inhibition” value was -19.9%.
`OC[C@H]1O[C@@H](OCCc2ccc(O)cc2)[C@H](O)[C@@H](O)[C@@H]1O` was tested, and the “activity, negative = inhibition” value was 18.9%.
`CCO[Si](CCCCl)(OCC)OCC` was tested, and the “activity, negative = inhibition” value was -15.9%.
With `Nc1cccc([N+](=O)[O-])c1` the “activity, negative = inhibition” value was -7.26%.
`N=c1ccn2c(n1)O[C@H]1[C@H](O)[C@@H](CO)O[C@H]12` was tested, and the Potency was “inactive”.
In the case of `CC(=O)c1ccc2c(c1)N(CCCN1CCC(CCO)CC1)c1ccccc1S2`, the “activity, negative = inhibition” value is reported as -7.24% [at 32.6 µM].
For `CC(=O)OC[C@H]1O[C@@H](n2ncc(=O)[nH]c2=O)[C@H](OC(C)=O)[C@@H]1OC(C)=O`, the Potency was 2.68 µM [inconclusive] (active).
With `Cc1c(N)cccc1[N+](=O)[O-]` the “activity, negative = inhibition” value was -10.7% [at 79.1 µM].
For `CCc1c(C(=O)NN2CCCCC2)nn(-c2ccc(Cl)cc2Cl)c1-c1ccc(Br)cc1`, the Potency was 13.8 µM [inconclusive] (active).
With `COS(=O)(=O)C(F)(F)F` the “activity, negative = inhibition” value was -6.14% [at 79.1 µM].
With `CCCCCCCCCCCc1ccccc1` the “activity, negative = inhibition” value was -43.3%.
`COc1ccc(C(=O)c2ccc(OC)cc2O)c(O)c1` was tested, and the “activity, negative = inhibition” value was -10.8% [at 79.1 µM].
`CCOC(=O)C1=C[C@]2(CC)CCCN3CCc4c(n1c1ccccc41)[C@@H]32` was tested, and the Potency was “inactive”.
`CC1=CC[C@H](C(C)C)C=C1` was tested, and the “activity, negative = inhibition” value was -17.4%.
For `O=C1[C@H]2CCCC[C@H]2C(=O)N1CCCCN1CCN(c2nsc3ccccc23)CC1`, the “activity, negative = inhibition” value was -27.4%.
For `C=C(C)C(=O)OCCO`, the “activity, negative = inhibition” value was 15.6% [at 79.1 µM].
For `CC(=O)c1ccc2c(c1)N(CCCN(C)C)c1ccccc1S2`, the “activity, negative = inhibition” value was -17.7% [at 32.6 µM].
In the case of `C[N+](C)(C)CCOC(=O)CCC(=O)OCC[N+](C)(C)C`, the “activity, negative = inhibition” value is reported as 3.16%.
